Outcome and AC50 data for 7 compounds are collected here from PubChem BioAssay (EPA / NIEHS).

For test [1], the target named is Cellular tumor antigen p53 (Homo sapiens) (UniProt P04637). Description: TOX21_p53_BLA_p2_ratio: Tox21 HCT-116 p53 Agonism Beta-lactamase Assay, Ratio, Phase 2 (AID 2283592). In short, it runs like this: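 Readout: blue/green (460/530 nm) FRET emission ratio after 2 h CCF4-AM loading at room temperature, excitation 405 nm. HCT116 p53 bla cells, 16 h compound exposure at 37C, 5% CO2; agonist direction fitted against DMSO baseline.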

Test [2] has the same target. Kind of test: TOX21_p53_BLA_p3_ratio: Tox21 HCT-116 p53 Agonism Beta-lactamase Assay, Ratio, Phase 3 (AID 2283596). A digest of the protocol:
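Cells were seeded at 4000/well, rested 5 h at 37C, then dosed with DMSO compound solutions (217-fold dilution) for 16 h. CCF4-AM substrate was loaded for 2 h at room temperature, and the 460/530 nm emission ratio was fitted for gain of signal versus DMSO.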

Test [3] is described as follows: TOX21_p53_BLA_p4_viability: Viability Assessment in the Tox21 HCT-116 p53 Agonism Beta-lactamase Assay, Phase 4 (AID 2283597).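 Also: hits lower the luminescence signal meaning cytotoxicity.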 In short, it runs like this:
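ATP content by CellTiter-Glo luminescence, 30 min RT, read after the beta-lactamase ratio step. Cells: HCT116, 4000/well, compound added after 5 h, exposure 16 h at 37C. Signal loss = reduced viability.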

Test [4] concerns the target Cellular tumor antigen p53 (Homo sapiens) (UniProt P04637). Description: TOX21_p53_BLA_p5_ratio: Tox21 HCT-116 p53 Agonism Beta-lactamase Assay, Ratio, Phase 5 (AID 2283599). In short, it runs like this:
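Beta-lactamase reporter ratio (blue 460 nm over green 530 nm, 405 nm excitation) after 2 h CCF4-AM loading, in HCT-116 cells exposed 16 h at 37 C to compounds pinned at 217-fold dilution. Increases relative to DMSO baseline scored.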

A short description of test [5]: TOX21_p53_BLA_p5_viability: Viability Assessment in the Tox21 HCT-116 p53 Agonism Beta-lactamase Assay, Phase 5 (AID 2283600). A digest of the protocol:
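ATP luminescence (CellTiter-Glo, 30 min, RT) served as the viability read-out, with loss of signal indicating cytotoxicity. Compounds in DMSO were pinned at a 217-fold dilution onto 4000 cells/well and incubated 16 h, 37C.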

The target in test [6] is Cellular tumor antigen p53 (Homo sapiens) (UniProt P04637). Description: TOX21_p53_BLA_p4_ratio: Tox21 HCT-116 p53 Agonism Beta-lactamase Assay, Ratio, Phase 4 (AID 2283601). In short, it runs like this: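 Signal is the blue/green (460nm/530nm) ratio of cleaved versus uncleaved CCF4-AM substrate, read after 2 h substrate loading. Cells were HCT116 carrying the p53-responsive beta-lactamase reporter, dosed 16 h at 37C, 5% CO2; CellTiter-Glo measured in parallel.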

A short description of test [7]: TOX21_p53_BLA_p2_viability: Viability Assessment in the Tox21 HCT-116 p53 Agonism Beta-lactamase Assay, Phase 2 (AID 2283591).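 Also: actives lower the ATP signal meaning cytotoxicity.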 A digest of the protocol: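 Cytotoxicity readout: CellTiter-Glo ATP luminescence, 30 min at room temperature, after the beta-lactamase read. Cells were HCT116 exposed 16 h at 37C to compounds pin-transferred at 217-fold dilution from DMSO stocks.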

Test [8] can be described thus: TOX21_p53_BLA_p3_viability: Viability Assessment in the Tox21 HCT-116 p53 Agonism Beta-lactamase Assay, Phase 3 (AID 2283593).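 Also: cells exposed to compound for 16 h before reading.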 In short, it runs like this: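 Cellular ATP was quantified by CellTiter-Glo luminescence, read after 30 min at room temperature. Beforehand, HCT116 cells (4000/well) received compound 5 h post-seeding, 217-fold diluted from DMSO, then incubated 16 h at 37C.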

Test [9] has as its target CCAAT/enhancer-binding protein beta (Homo sapiens) (UniProt P17676). Description: ATG_C_EBP_CIS: Attagene CIS-FACTORIAL HepG2 Assay for human CCAAT/Enhancer Binding Protein (C/EBP) beta (AID 2282927; active = hit-call score of the fitted dose curve at least 0.9, where 1 is the maximum; inactive = score below 0.9). To be noted: HepG2 Attagene cis-factorial transcription factor reporter; actives raise or lower the signal. A digest of the protocol:
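Endogenous transcription factor activity in human liver HepG2 cells is inferred from induction of a CEBPB-linked reporter mRNA. Exposure lasts 24 h; activity is fitted in both directions relative to DMSO.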

Test [10] is described as follows: ATG_CMV_CIS: Attagene CIS-FACTORIAL HepG2 Assay for human CMV (Internal Marker) (AID 2282928; active = hit-call score of the fitted dose curve at least 0.9, where 1 is the maximum; inactive = score below 0.9;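 also: endpoint acts as a background internal control marker rather than a target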). As to conditions: HepG2 CMV promoter reporter, transcription factor profiling; actives raise or lower the signal. In short, it runs like this:
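Fluorescence intensity of RT-PCR-derived reporter fragments, resolved by capillary electrophoresis, gives the signal. HepG2 liver cells bearing transfected cis-element reporters were treated 24 h; activity in either direction was fit relative to DMSO-treated controls.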

Test [11] in a line: ATG_BRE_CIS: Attagene CIS-FACTORIAL HepG2 Assay for human Bone Morphogenetic Protein (BMP) Response Element (BRE) (AID 2282933; active = hit-call score of the fitted dose curve at least 0.9, where 1 is the maximum; inactive = score below 0.9). As to conditions: HepG2 BMP response element reporter, Attagene transcription factor profiling; actives raise or lower the signal. In short, it runs like this: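 Read-out: reporter mRNA induction quantified by RT-PCR and capillary electrophoresis after 24 h chemical exposure of transfected HepG2 cells. Endogenous factor activity on the BMP response element; gain or loss fitted against DMSO baseline.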

The nature of test [12]: ATG_E_Box_CIS: Attagene CIS-FACTORIAL HepG2 Assay for human Enhancer Box (E-box) (AID 2282936; active = hit-call score of the fitted dose curve at least 0.9, where 1 is the maximum; inactive = score below 0.9). To be noted: HepG2 E-box cis-reporter transcription, actives raise or lower the signal. In short, it runs like this: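 E-box-driven reporter transcripts measured in transiently transfected HepG2 after 24 h exposure: RNA reverse-transcribed, PCR-amplified, fluorescently labelled, digested and resolved by capillary electrophoresis. Gain or loss relative to DMSO.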

Test [13] in a line: ATG_M_19_CIS: Attagene CIS-FACTORIAL HepG2 Assay for M19 Transcription Factor (Internal Marker) (AID 2282939; active = hit-call score of the fitted dose curve at least 0.9, where 1 is the maximum; inactive = score below 0.9). To be noted: HepG2 Attagene CIS-FACTORIAL M19 internal marker reporter; actives raise or lower the signal. In short, it runs like this: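 Readout: fluorescent reporter-transcript fragments by capillary electrophoresis after RT-PCR. Human HepG2 liver cells carried transfected MRTU constructs reporting endogenous transcription-factor activity; exposure 24 h. Gain or loss of signal fitted relative to DMSO.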

Test [14] is described as follows: ATG_GATA_CIS: Attagene CIS-FACTORIAL HepG2 Assay for human GATA Binding Protein (AID 2282944; active = hit-call score of the fitted dose curve at least 0.9, where 1 is the maximum; inactive = score below 0.9). As to conditions: HepG2 GATA cis-element reporter, Attagene multiplex mRNA; actives raise or lower the signal. A digest of the protocol:
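Read-out: fluorescent reporter mRNA fragments resolved by capillary electrophoresis after RT-PCR. Human liver HepG2 cells carried transiently transfected cis-regulated reporter constructs; chemicals incubated 24 h; gain or loss of signal fitted relative to DMSO.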

A short description of test [15]: ATG_ISRE_CIS: Attagene CIS-FACTORIAL HepG2 Assay for human Interferon Regulatory Factor 1 (IRF1) binding to an Interferon-Stimulated Response Element (ISRE) (AID 2282948; active = hit-call score of the fitted dose curve at least 0.9, where 1 is the maximum; inactive = score below 0.9). To be noted: HepG2 ISRE cis-reporter (Attagene), mRNA transcription readout; actives raise or lower the signal. In short, it runs like this: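 Signal reflects induction or loss of ISRE-linked reporter mRNA in transiently transfected HepG2 cells after a 24 h treatment, detected by fluorescent RT-PCR fragments on capillary electrophoresis and normalised to DMSO.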

A short description of test [16]: ATG_M_32_CIS: Attagene CIS-FACTORIAL HepG2 Assay for M32 Transcription Factor (Internal Marker) (AID 2282949; active = hit-call score of the fitted dose curve at least 0.9, where 1 is the maximum; inactive = score below 0.9;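 also: background control marker of the multiplexed CIS panel rather than a real target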). As to conditions: HepG2 Attagene cis-factorial M32 reporter, mRNA; actives raise or lower the signal. A digest of the protocol: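 HepG2 transfectants (cis-regulated reporter transcription units) dosed 24 h. Reporter mRNA by RT-PCR plus CE, analysed as gain or loss relative to DMSO.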

The nature of test [17]: ATG_M_06_CIS: Attagene CIS-FACTORIAL HepG2 Assay for M06 Transcription Factor (Internal Marker) (AID 2282950; active = hit-call score of the fitted dose curve at least 0.9, where 1 is the maximum; inactive = score below 0.9). To be noted: HepG2 Attagene CIS-FACTORIAL M06 internal marker reporter; actives raise or lower the signal. In short, it runs like this: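 Terse: HepG2, transient MRTU transfection (FuGene 6), 24 h dosing; total RNA, oligo(dT) RT, PCR, FAM label, HpaI cut, capillary electrophoresis; bidirectional fit vs DMSO baseline; background-control endpoint.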

A short description of test [18]: ATG_MRE_CIS: Attagene CIS-FACTORIAL HepG2 Assay for human Metal Responsive Element (MRE) (AID 2282954; active = hit-call score of the fitted dose curve at least 0.9, where 1 is the maximum; inactive = score below 0.9). To be noted: HepG2 MRE cis-reporter transcription, Attagene multiplex; actives raise or lower the signal. In short, it runs like this: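 Endogenous MRE-dependent transcription read as reporter mRNA in transiently transfected human HepG2 cells at 24 h. RNA reverse-transcribed, PCR-amplified, labelled and resolved by capillary electrophoresis; gain or loss relative to DMSO.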

Test [19] concerns the target Paired box protein Pax-6 (Homo sapiens) (UniProt P26367). Kind of test: ATG_Pax6_CIS: Attagene CIS-FACTORIAL HepG2 Assay for human Paired Box 6 (PAX6) (AID 2282956; active = hit-call score of the fitted dose curve at least 0.9, where 1 is the maximum; inactive = score below 0.9). As to conditions: HepG2 CIS-FACTORIAL PAX6 reporter transcription, RNA readout; actives raise or lower the signal. In short, it runs like this: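 Values derive from bidirectional curve fitting of reporter mRNA signal relative to DMSO. HepG2 cells bearing transfected cis-regulated MRTUs were exposed for 24 h; transcripts were read by RT-PCR and capillary electrophoresis.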

Test [20] is described as follows: ATG_PXRE_CIS: Attagene CIS-FACTORIAL HepG2 Assay for human Pregnane X Receptor Element (PXRE) (AID 2282957; active = hit-call score of the fitted dose curve at least 0.9, where 1 is the maximum; inactive = score below 0.9). As to conditions: HepG2 Attagene CIS-FACTORIAL PXRE reporter, mRNA; actives raise or lower the signal. In short, it runs like this:
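Read-out: fluorescence of reporter-specific RT-PCR products resolved by capillary electrophoresis, fitted bidirectionally relative to DMSO. Human HepG2 liver cells carried transfected cis-promoter reporter units and were exposed to chemicals for 24 h.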

SMILES strings stand for the structures. Values joined by “and” are separate entries in the source; they are usually repeats but may differ in a detail not shown here. Equal entries are not always repeated. Results filed as inconclusive are left out. More than one record can exist for a structure, and the calls need not agree. Active and inactive are the calls of the source. The calls were made as follows, unless noted: active = hit-call score of the fitted dose curve at least 0.9, where 1 is the maximum; inconclusive = response in the unintended direction; inactive = score below 0.9.

Chain of Cellular tumor antigen p53 (Homo sapiens) (P04637 whole entry, looked up): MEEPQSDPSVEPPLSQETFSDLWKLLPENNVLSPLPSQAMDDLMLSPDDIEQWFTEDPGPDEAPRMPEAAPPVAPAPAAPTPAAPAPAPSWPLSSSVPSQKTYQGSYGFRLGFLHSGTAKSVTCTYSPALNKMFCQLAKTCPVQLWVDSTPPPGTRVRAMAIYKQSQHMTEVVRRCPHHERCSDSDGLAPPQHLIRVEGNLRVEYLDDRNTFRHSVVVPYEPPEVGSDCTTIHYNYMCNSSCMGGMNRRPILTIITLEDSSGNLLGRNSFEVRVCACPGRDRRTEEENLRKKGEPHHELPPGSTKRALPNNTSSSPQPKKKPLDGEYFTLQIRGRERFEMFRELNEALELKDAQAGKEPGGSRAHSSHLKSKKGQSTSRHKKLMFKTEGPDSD
Chain of CCAAT/enhancer-binding protein beta (Homo sapiens) (P17676 whole entry, looked up): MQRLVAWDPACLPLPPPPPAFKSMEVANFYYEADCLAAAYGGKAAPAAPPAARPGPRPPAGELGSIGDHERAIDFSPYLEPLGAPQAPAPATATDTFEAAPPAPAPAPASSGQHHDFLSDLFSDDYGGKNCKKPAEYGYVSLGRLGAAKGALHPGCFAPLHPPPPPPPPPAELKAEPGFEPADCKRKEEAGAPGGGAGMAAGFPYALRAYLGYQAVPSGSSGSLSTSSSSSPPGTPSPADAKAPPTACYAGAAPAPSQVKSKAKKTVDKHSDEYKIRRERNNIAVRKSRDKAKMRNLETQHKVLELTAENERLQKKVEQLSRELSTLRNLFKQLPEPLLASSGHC
Chain of Paired box protein Pax-6 (Homo sapiens) (P26367 whole entry, looked up): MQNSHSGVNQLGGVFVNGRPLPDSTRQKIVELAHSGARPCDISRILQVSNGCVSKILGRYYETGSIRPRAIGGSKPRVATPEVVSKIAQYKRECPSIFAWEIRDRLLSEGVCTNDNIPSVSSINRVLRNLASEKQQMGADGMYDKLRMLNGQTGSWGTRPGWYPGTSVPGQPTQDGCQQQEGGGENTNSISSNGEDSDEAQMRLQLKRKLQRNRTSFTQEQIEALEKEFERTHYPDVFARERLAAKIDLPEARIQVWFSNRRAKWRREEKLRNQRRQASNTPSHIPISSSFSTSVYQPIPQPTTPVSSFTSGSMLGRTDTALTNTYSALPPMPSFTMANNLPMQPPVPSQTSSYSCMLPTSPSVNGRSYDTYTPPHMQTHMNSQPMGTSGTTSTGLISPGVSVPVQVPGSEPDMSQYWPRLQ

Take `COc1ccc(C(=O)c2ccccc2O)c(O)c1`: the outcome in test [1], in test [2], in [3], in test [4], in test [5] and in [6] was inactive.
As usually defined, the AC50 is the midpoint of the concentration-response curve, whichever way the signal moves. On to `Nc1nc(N)c2nc(-c3ccccc3)c(N)nc2n1`, for which the AC50 in test [7] is 85.6 µM (active); in test [1], 32.3 µM (active) and 16.7 µM (active); in [2] it was 33.5 µM (active); in test [4] it was 17.5 µM (active) and 38.9 µM (active) and 28 µM (active); in test [6], 26.9 µM (active) and 21.1 µM (active) and 29.1 µM (active). In addition, the call in test [7], in test [1], in [8], in test [2], in test [3] and in test [5] was inactive.
As to `Brc1ccc(Oc2ccc(Br)cc2)cc1`, the outcome in [9], in test [12], in [13], in test [14], in [15] and in [16] was inactive. Moreover, the compound was called inactive in test [17], in [18], in test [19], in [7], in [1] and in test [8]. Moreover, the outcome in test [2], in test [3], in [4], in test [5] and in [6] was inactive. In addition, the AC50 in test [10] is 40.4 µM (active); in test [11], 86.9 µM (active); in [20], 27.3 µM (active).
With `CCC(C)(CCC(C)C)C(=O)O` (centres undefined), the outcome in [9], in [10], in test [11], in [12], in test [13] and in test [14] was inactive. For the same compound, the call in test [15], in test [16], in test [17], in test [18], in test [19] and in test [20] was inactive.
In the case of `CCO[Si](CCCN)(OCC)OCC`, the outcome in test [9], in test [10], in test [11], in [12], in test [13] and in test [14] was inactive. Moreover, the compound was classed as inactive in test [15], in test [16], in test [17], in test [18], in test [19] and in test [7]. In addition, the outcome in test [1], in [2], in test [3], in test [4], in test [5] and in test [6] was inactive. The AC50 in test [20] was 100 µM (active).
Turning to `O=[N+]([O-])c1ccc(ON=Cc2cc(Br)c(O)c(Br)c2)c([N+](=O)[O-])c1`, the result in test [7], in test [3] and in test [5] was inactive. The AC50 is 79 µM (active) in test [1]; 34.4 µM (active) in test [8]; 8.26 µM (active) in test [2]; 13.8 µM (active) in test [4]; 75.9 µM (active) in test [6].
Turning to `CCOC(=O)c1ccccc1`, the values for the AC50 in [9], in [15] and in [20] were 68.7 µM (active), 167 µM (active) and 100 µM (active), respectively. The call in [10], in [11], in test [12], in [13], in test [14] and in test [16] was inactive. Moreover, the compound was called inactive in test [17], in [18], in test [19], in test [7], in test [1] and in test [8]. Also, the outcome in [2], in [3] and in test [4] was inactive.
